Values joined by “and” are separate entries in the source; they are usually repeats but may differ in a detail not shown here. Identical values can stand only once. Compounds without any hit were thinned out: in the full panel of roughly 83,000, 20% have a hit.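 Activity criterion: percent growth below 10, measured after cells in 96-well plates were exposed to a single compound concentration for 48 hours.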 Active and inactive are the calls of the source.
Experiments:
Assay in all cases: NCI-60 one-dose screen, 48 h (100 = growth as untreated, 0 = no growth, -100 = all killed)
Settings in all cases: 10 µM unless noted
T-47D breast = system: T-47D breast
BT-549 breast = system: BT-549 breast
MDA-MB-435 melanoma = system: MDA-MB-435 melanoma
SW-620 colon = system: SW-620 colon
MCF7 breast = system: MCF7 breast
HCT-116 colon = system: HCT-116 colon
HCC-2998 colon = system: HCC-2998 colon
KM12 colon = system: KM12 colon

Row | SMILES | growth (T-47D breast) | growth (BT-549 breast) | growth (MDA-MB-435 melanoma) | growth (SW-620 colon) | growth (MCF7 breast) | growth (HCT-116 colon) | growth (HCC-2998 colon) | growth (KM12 colon)
1 | CC(C)C(=O)Nc1ccc([N+](=O)[O-])c(C(F)(F)F)c1 | 85.3% (inactive) and 89.6% (inactive) | 84.7% (inactive) and 85.9% (inactive) | 87% (inactive) and 99.6% (inactive) | 93.8% (inactive) and 96.5% (inactive) | 102% (inactive) and 90% (inactive) | 94.8% (inactive) and 92.8% (inactive) | 97.2% (inactive) and 106% (inactive) | 89.3% (inactive) and 98.4% (inactive)
2 | COC(=O)[C@H]1CCCN1C(=O)C1CCCN1C(=O)[C@@H](Cc1ccccc1)NC(=S)Nc1cc(C(F)(F)F)cc(C(F)(F)F)c1 (some centres undefined) | 105% (inactive) and 69.1% (inactive) | 112% (inactive) and 96.8% (inactive) | 100% (inactive) and 89.7% (inactive) | 104% (inactive) and 89% (inactive) | 99.2% (inactive) and 86.3% (inactive) | 112% (inactive) and 65.5% (inactive) | 108% (inactive) and 112% (inactive) | 111% (inactive) and 96.5% (inactive)
3 | O=C1c2ccccc2C(=O)N1/N=C/c1ccc2c(c1)OCO2 | 99.9% (inactive) | 97.2% (inactive) | 114% (inactive) | 107% (inactive) | 91.3% (inactive) | 95% (inactive) | 116% (inactive) | 113% (inactive)
4 | Cc1nn(-c2ccc(Cl)cc2)c2ncnc(N/N=C/c3ccccc3O)c12 | 13.3% (inactive) and 23.8% (inactive) | 36% (inactive) and 36.4% (inactive) | 27.3% (inactive) and 23.7% (inactive) | 35.1% (inactive) and 31.5% (inactive) | 8.28% (active) and 12.1% (inactive) | 26.7% (inactive) and 21.6% (inactive) | 31% (inactive) and 39.7% (inactive) | 28.4% (inactive) and 22.2% (inactive)
5 | COc1ccc(NC(=S)Nc2ccccn2)cc1 | 101% (inactive) | 105% (inactive) | 98.7% (inactive) | 102% (inactive) | 95.1% (inactive) | 95.4% (inactive) | 101% (inactive) | 91% (inactive)
6 | CNC(=O)c1cc(Oc2ccc(NC(=O)Nc3ccc(Cl)c(C(F)(F)F)c3)cc2)ccn1 | -8.57% (active) and 7.49% (active) | -1.7% (active) and 24.4% (inactive) | -27.3% (active) and -35.2% (active) | 13.5% (inactive) and 5.39% (active) | 2.9% (active) and 3.7% (active) | 0.741% (active) and 9.24% (active) | -25.4% (active) | 2.65% (active) and -14.7% (active)
7 | CCCCOc1cc(C(=O)NCCN(CC)CC)c2ccccc2n1 | 82.9% (inactive) and 92.4% (inactive) | 93.4% (inactive) and 98.5% (inactive) | 88.9% (inactive) and 98.1% (inactive) | 105% (inactive) and 97.7% (inactive) | 93.3% (inactive) and 95% (inactive) | 91% (inactive) and 105% (inactive) | 96% (inactive) and 92.2% (inactive) | 101% (inactive) and 110% (inactive)
8 | O=[N+]([O-])c1ccccc1/C=N\Nc1ccccc1 | 48.2% (inactive) and 57.9% (inactive) | 91.1% (inactive) and 97.8% (inactive) | 88.8% (inactive) and 83.6% (inactive) | 95% (inactive) and 93.3% (inactive) | 66.3% (inactive) and 69.4% (inactive) | 79.2% (inactive) and 84.5% (inactive) | 88.6% (inactive) and 91.5% (inactive) | 40.6% (inactive) and 36.1% (inactive)
9 | O=C(/C=C/c1ccccn1)c1ccccc1O | 68.7% (inactive) and 66% (inactive) | 112% (inactive) | 58.2% (inactive) and 75.2% (inactive) | 46.1% (inactive) and 73.8% (inactive) | 37.9% (inactive) and 37.4% (inactive) | 44.6% (inactive) | 9.46% (active) and 97.3% (inactive) | 40.4% (inactive) and 48.2% (inactive)
10 | N#CC(C#N)=C/C=C/c1cccc([N+](=O)[O-])c1 | 39.1% (inactive) and 17% (inactive) | 57.1% (inactive) | 6.2% (active) and -53.1% (active) | 2.75% (active) and -71.6% (active) | 32.4% (inactive) and 18% (inactive) | -64.6% (active) and -91.7% (active) | -79.1% (active) and -79.8% (active) | 8.85% (active) and -76.4% (active)
11 | O=C(N/N=C/c1ccc2c(c1)OCO2)c1ccncc1 | 112% (inactive) and 102% (inactive) | 103% (inactive) and 102% (inactive) | 108% (inactive) and 112% (inactive) | 93.6% (inactive) and 98.3% (inactive) | 107% (inactive) and 86.8% (inactive) | 105% (inactive) and 101% (inactive) | 103% (inactive) and 113% (inactive) | 91.9% (inactive) and 103% (inactive)
12 | CCOc1ccc(Nc2c3ccccc3nc3ccccc23)cc1 | 91.5% (inactive) and 13.1% (inactive) and 22.8% (inactive) | 94.4% (inactive) and 41.6% (inactive) and -3.76% (active) | 103% (inactive) and 24.5% (inactive) and 30.9% (inactive) | 92.8% (inactive) and 21% (inactive) and 29.1% (inactive) | 91.3% (inactive) and 20.1% (inactive) and 8.99% (active) | 87.6% (inactive) and -13.1% (active) and 13.2% (inactive) | 39.8% (inactive) | 99.8% (inactive) and 18% (inactive) and 33.3% (inactive)
13 | Cc1ccc2nc3c(nc2c1)-c1cccc2cccc-3c12 | 87.6% (inactive) | 111% (inactive) | 103% (inactive) | 71.1% (inactive) | 38.3% (inactive) | 89.4% (inactive) | 103% (inactive) | 75.4% (inactive)
14 | O=C1c2ccccc2C(=O)c2c(NCCNCCO)ccc(NCCNCCO)c21 | -3.06% (active) and 10.5% (inactive) and 31.6% (inactive) | 6.06% (active) and 86.7% (inactive) and 62.6% (inactive) | 22.6% (inactive) and 43.5% (inactive) and 20.8% (inactive) | 12.2% (inactive) and 27.3% (inactive) and 22.2% (inactive) | -1.56% (active) and 6.38% (active) and 2.38% (active) | -21.4% (active) and 22.7% (inactive) and 17.7% (inactive) | 36.6% (inactive) and 41.1% (inactive) | 8.81% (active) and 41.7% (inactive) and 40.2% (inactive)
15 | Oc1nc(NCCc2ccccc2)sc1/C=C1\C=Nc2ncccc21 | -1.34% (active) and 2.6% (active) | 5.29% (active) and -7.9% (active) | 18.5% (inactive) and 21% (inactive) | 7.8% (active) and 9.88% (active) | 2% (active) and 4% (active) | 5.84% (active) and 9.69% (active) | 66.2% (inactive) and 53.9% (inactive) | 9.25% (active) and 13.1% (inactive)
16 | CCOc1ccc2nc3cc(N)ccc3c(N)c2c1 | 7.14% (active) and -4.55% (active) | 35.7% (inactive) and -3.05% (active) | 91.7% (inactive) and 98.2% (inactive) | 46.1% (inactive) and 50% (inactive) | 16.8% (inactive) | 46.4% (inactive) and 29.6% (inactive) | 45.3% (inactive) and 46.1% (inactive) | 45.1% (inactive) and 31.5% (inactive)
17 | O=CC(O)C(O)C(O)CO (centres undefined) | 109% (inactive) and 96.5% (inactive) | 104% (inactive) | 112% (inactive) and 109% (inactive) | 107% (inactive) and 104% (inactive) | 97.5% (inactive) and 94.6% (inactive) | 112% (inactive) and 102% (inactive) | 101% (inactive) | 103% (inactive) and 102% (inactive)
18 | O=C(Nc1ccc([N+](=O)[O-])cc1Cl)c1cc(Cl)ccc1O | -7.5% (active) and 3.54% (active) | -35.7% (active) and -74.7% (active) | -20% (active) and -17.3% (active) | 0.797% (active) and 1.64% (active) | 3.12% (active) | -45.4% (active) and -78.2% (active) | -23.1% (active) and -28.9% (active) | -58.1% (active) and -25.8% (active)

Source: PubChem BioAssay (NCI)
